# Source: PubChem BioAssay
# Sampled rows, rich in hits. Any-hit rate of the full collection: about 2.1%.
# COUP-TFII inh = NR2F2 transcriptional activity inhibitors, primary screen, cell-based, luciferase reporter, HEK293T, luminescence. inhibition, % at 8.6 µM. 370,000 compounds, 0.7% hits. COUP transcription factor 2 (Homo sapiens), P24468. HEK293T NGFI-A luciferase reporter. AID 686940, 2013;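 active = inhibition above a per-plate cutoff, mean inhibition of test wells between control levels plus 3 SD, cut at about 38% in these data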;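 also: cells cotransfected with COUP-TFII expression vector driving the NGFI-A reporter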
# Target sequence (P24468 whole entry, looked up): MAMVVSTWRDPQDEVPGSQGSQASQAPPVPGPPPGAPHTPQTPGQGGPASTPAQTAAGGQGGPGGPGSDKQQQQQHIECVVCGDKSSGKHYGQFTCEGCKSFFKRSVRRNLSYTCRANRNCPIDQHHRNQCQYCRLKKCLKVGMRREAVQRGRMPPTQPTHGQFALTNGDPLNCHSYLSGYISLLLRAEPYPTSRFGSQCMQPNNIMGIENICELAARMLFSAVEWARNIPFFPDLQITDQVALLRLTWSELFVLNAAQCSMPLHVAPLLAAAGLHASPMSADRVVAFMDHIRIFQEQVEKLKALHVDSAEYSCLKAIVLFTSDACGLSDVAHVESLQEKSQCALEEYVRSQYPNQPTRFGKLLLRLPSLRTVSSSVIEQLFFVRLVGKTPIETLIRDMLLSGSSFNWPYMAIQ
# Env fusion inh = inhibitors of HIV-1 Env-driven cell-cell fusion, primary screen, HeLa-JRFL effector, CEM21 target cells, luciferase | inhibition, % at 12.3 µM | 360,000 compounds, 1.1% hits;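 active = mean replicate inhibition score of at least 50 and every replicate individually at or above 50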
# aDG glyco act = activators of alpha-DG glycosylation, primary screen, uHTS, Pro5-aDG cells, AlphaScreen; alpha-DG glycosylation AlphaScreen (IIH6); 0% Pro5, 100% B10-LARGE cell signal; activation, % at 10 µM; 360,000 compounds, 0.22% hits; AID 624168, 2012;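 active = activation of at least 8% versus controls, or a plate z-score of at least 8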;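 also: Pro5 are CHO cells carrying HIG-tagged alpha-DG that lacks glycosylation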
# Gli-Sufu antag = Gli-Sufu pathway antagonists, primary screen, luciferase luminescence, Sufu-KO-LIGHT cells, uHTS; inhibition, % at 5 µM; AID 588413, 2011; 340,000 compounds, 0.74% hits; Sufu-KO-LIGHT fibroblasts, Gli luciferase reporter luminescence;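 active = inhibition above about 55%, limit read from the data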
# GalR3 antagonist = GalR3 antagonists in HEK293 cells, primary screen, cell-based, fluorescence readout; Galanin receptor type 3 (Homo sapiens), O60755; 360,000 compounds, 0.44% hits; inhibition, % at 3 µM; AID 651719, 2012; HEK293 GalR3-CNG cAMP membrane potential fluorescence; galR3 body fused to GalR1 C-terminus;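 active = inhibition above the screen-wide average plus 3 SD, cut at about 13% in these data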;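 also: forskolin and galanin both at EC90 stimulate the cells; cAMP rise reported by CNG channel membrane potential dye signal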
# GalR3 antag conf = GalR3 antagonist hit confirmation, cell-based, fluorescence, triplicate | shares compounds with GalR3 antagonist | HEK293 GalR3 CNG cAMP biosensor, membrane potential fluorescence; galR3 fused to GalR1 carboxy tail; challenged with forskolin and galanin at EC90 | inhibition, % at 3 µM | 1,600 compounds, 59% hits | AID 652245, 2013;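 active = inhibition above the primary screen's cutoff, the mean inhibition of all screened compounds plus 3 SD, cut at about 13% in these data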
# CNG parental = nonspecific cAMP agonists in parental HEK-CNG cells, counter-screen for GalR3 antagonist project, cell-based, fluorescence, high throughput; shares compounds with GalR3 antagonist; HEK293-CNG parental cells, cAMP membrane potential fluorescence; normalised: DMSO wells 0%, forskolin wells 100%; activation, % at 3 µM; 1,600 compounds, 10% hits; AID 652268, 2013; in the data active = activation above about 1.3%
# Hits are given with their value; 0 = inactive; - = not tested or not shown.
SMILES,COUP-TFII inh,Env fusion inh,aDG glyco act,Gli-Sufu antag,GalR3 antagonist,GalR3 antag conf,CNG parental
CCS(=O)(=O)c1ccc(O)c(NC(=O)/C=C/c2ccccc2)c1,0,0,0,0,13,0,0
COc1ccc(CC2(CO)CCN(Cc3cnn(-c4ccc(F)cc4)c3)CC2)cc1,0,0,0,0,17,0,1.5
CCC(=O)c1ccc(OCC(=O)Nc2cccc(S(=O)(=O)N3CCCCCC3)c2)cc1,0,0,0,0,98,97,0
CSc1ccccc1OCc1cc(C(=O)N2CCNC(=O)C2)no1,0,0,0,0,0,-,-
CO[C@H]1CN(C)C(=O)c2ccc(NC(=O)c3ccccc3)cc2OC[C@H](C)N(CC2CC2)C[C@@H]1C,-,0,-,-,-,-,-
Cc1noc(C)c1NC(=O)Nc1ccc2c(c1)C(=O)N([C@@H](C)CO)C[C@@H](C)[C@H](CN(C)C(=O)Nc1ccc3c(c1)OCO3)OCCCC[C@H](C)O2,-,0,-,-,-,-,-
CCCNC(=O)Nc1ccc2c(c1)C(=O)N(C)[C@@H]1CC[C@H](CC(=O)NCC3CCCCC3)O[C@H]1CO2,-,0,-,-,-,-,-
Cc1ccc(-n2c(SCc3ccc(C#N)cc3)nnc2-c2ccccn2)cc1,0,0,0,0,13,0,0
CCS(=O)c1ccccc1C(=O)OCC(=O)Nc1cccc(S(=O)(=O)N2CCCCC2)c1 (configuration not stated),0,-,0,0,92,96,0
COc1ccc(S(=O)(=O)N(C)C[C@@H]2Oc3ccc(NC(=O)Nc4c(C)noc4C)cc3CC(=O)N([C@H](C)CO)C[C@@H]2C)cc1,-,0,-,-,-,-,-
O=C(C[C@H]1CC[C@H](NC(=O)Nc2ccc3c(c2)OCO3)[C@H](CO)O1)NCc1ccc(Cl)cc1,-,0,-,-,-,-,-
COc1ccc(-c2nc(C#N)c(NC(C)c3ccccc3)o2)cc1OC (configuration not stated),0,-,0,0,20,39,0
Cc1ccc(S(=O)(=O)N(C)C[C@@H]2Oc3ccc(NC(=O)Cn4cnnn4)cc3CC(=O)N([C@@H](C)CO)C[C@H]2C)cc1,-,0,-,-,-,-,-
O=[N+]([O-])c1ccccc1C1Nc2cccc3cccc(c23)N1,0,0,0,0,0,-,-
CCCCNC(=O)C1CCCN(S(=O)(=O)CC)C1 (configuration not stated),0,0,0,0,14,0,0
Cc1ccc2c(c1)C1C3CCC(C3)C1S(=O)N2 (configuration not stated),0,0,0,0,18,0,0
O=C(COc1ccc2c(c1)oc(=O)c1ccccc12)NC(Cc1ccc(Cl)cc1)C(=O)O (configuration not stated),0,-,0,0,26,0,0
CC(=O)Nc1sc(N/N=C/c2ccccc2)nc1-c1ccc(C)cc1,0,0,0,0,0,-,-
Cc1cc(Br)ccc1OCC(=O)NNC(=O)c1ccc(NC(=O)C2CC2)cc1,0,-,0,0,50,36,0
Cc1nc(NCC2CC2)c2nnn(Cc3ccccc3)c2n1,0,0,0,0,18,0,0
Cc1ccc(S(=O)(=O)Nc2cccc3c2O[C@@H](CN(C)Cc2ccc(-c4ccccc4)cc2)[C@@H](C)CN([C@H](C)CO)C3=O)cc1,-,0,-,-,-,-,-
N#C/C(=C\c1cc2c(cc1Br)OCO2)c1ccc(C(=O)O)cc1,0,0,0,0,17,0,1.2
Cc1noc(C)c1S(=O)(=O)Nc1cccc2c1O[C@H](CN(C)CC1CCCCC1)[C@H](C)CN([C@H](C)CO)C2=O,-,0,-,-,-,-,-
CCCCCCCCN1C(=O)[C@@H](CC(=O)NCc2ccc(OC)c(OC)c2)C[C@@]2(C(=O)OC)C1=C[C@H](C1CCCC1)O[C@@H]2C,0,0,-,-,0,-,-
CCCNC(=O)C12CCC(C)(c3nc4cc(C)c(C)cc4nc31)C2(C)C (configuration not stated),0,0,0,0,16,0,0
SMILES,COUP-TFII inh,Env fusion inh,aDG glyco act,Gli-Sufu antag,GalR3 antagonist,GalR3 antag conf,CNG parental
CN(C)c1cccc(NC(=O)C2Cc3c(-c4ccccc4Oc4ccccc4)ccnc3O2)c1 (configuration not stated),0,0,0,-,0,-,-
CC1=CC(C)(C)N(C(=O)CCl)c2cc(C)ccc21,0,0,0,0,0,-,-
COCC(=O)N(C)C[C@H]1Oc2ncc(-c3ccc(C#N)cc3)cc2C(=O)N([C@@H](C)CO)C[C@@H]1C,-,0,-,-,-,-,-
COc1ccc(-c2ccc(-c3cc(=O)oc4c(C(C)C)ccc(C)c34)cc2)cc1,0,0,0,0,23,13,0
O=S(=O)(NCc1ccccc1)c1ccc(S(=O)(=O)NCC2CCCO2)cc1 (configuration not stated),0,0,0,0,0,-,-
CCN(CC)c1ccc(/C=N/NC(=S)NCc2ccccc2)c(O)c1,0,0,0,0,13,25,0
O=C(Cn1nc(C(=O)O)c2ccccc2c1=O)Nc1cccc(S(=O)(=O)N2CCCCC2)c1,0,0,0,0,13,58,0
C[C@@H]1CN([C@H](C)CO)C(=O)c2cc(C#CCN(C)C)cnc2O[C@@H]1CN(C)Cc1cccc(F)c1,-,0,-,-,-,-,-
C=CCSc1nsc(NC(=O)Nc2ccc(F)cc2)n1,54,0,0,0,69,40,0
COc1ccc(CC2(CO)CCN(Cc3ccc(OC(F)(F)F)cc3)CC2)cc1,0,0,0,0,17,0,1.8
CC(=O)Nc1sc2c(c1C(c1ccc(Cl)cc1)N1CCOCC1)CCCC2 (configuration not stated),0,-,0,0,0,-,-
COc1ccc(N2CCN(c3ncnc4c3cnn4-c3ccc(C)cc3C)CC2)cc1,0,-,0,0,0,-,-
COCCNC(=O)C[C@H]1C[C@@H]2c3cc(NC(=O)COC)ccc3O[C@@H]2[C@@H](CO)O1,-,0,-,-,-,-,-
COc1ccc(-n2c(SCc3ccc([N+](=O)[O-])cc3)nnc2-c2ccc(C)cc2)cc1,0,0,0,0,50,0,0
CC(=O)OCC1OC(n2c(S)c(C#N)c(-c3ccccc3)c(C#N)c2=O)C(OC(C)=O)C(OC(C)=O)C1OC(C)=O (configuration not stated),0,0,0,0,57,87,0
C[C@H]1CCCCO[C@@H](CN(C)C(=O)C2CCCCC2)[C@@H](C)CN([C@@H](C)CO)C(=O)c2cc(NC(=O)c3ccccc3)ccc2O1,-,0,-,-,-,-,-
Cc1ccc(S(=O)(=O)N(C)C[C@H]2Oc3c(NC(=O)c4cnccn4)cccc3C(=O)N([C@@H](C)CO)C[C@@H]2C)cc1,-,0,-,-,-,-,-
